From PubChem
Only some compounds are listed: those with a hit (about 3.7% of all), similar ones and a draw of the others.
MLL AF4-AF9 inh = blocks AF4 peptide binding to human AF9 | P42568 | AlphaScreen, biotin-AF4 peptide binding to FLAG-AF9 | inhibition, % at 10 µM | 0.47% of 350,000 active;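 active means every replicate reaching a set inhibition limit, whatever the replicate mean, cut at about 25% in these data; inconclusive means mean inhibition reaches that limit but some replicates miss it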
Target sequence (P42568 whole entry, looked up): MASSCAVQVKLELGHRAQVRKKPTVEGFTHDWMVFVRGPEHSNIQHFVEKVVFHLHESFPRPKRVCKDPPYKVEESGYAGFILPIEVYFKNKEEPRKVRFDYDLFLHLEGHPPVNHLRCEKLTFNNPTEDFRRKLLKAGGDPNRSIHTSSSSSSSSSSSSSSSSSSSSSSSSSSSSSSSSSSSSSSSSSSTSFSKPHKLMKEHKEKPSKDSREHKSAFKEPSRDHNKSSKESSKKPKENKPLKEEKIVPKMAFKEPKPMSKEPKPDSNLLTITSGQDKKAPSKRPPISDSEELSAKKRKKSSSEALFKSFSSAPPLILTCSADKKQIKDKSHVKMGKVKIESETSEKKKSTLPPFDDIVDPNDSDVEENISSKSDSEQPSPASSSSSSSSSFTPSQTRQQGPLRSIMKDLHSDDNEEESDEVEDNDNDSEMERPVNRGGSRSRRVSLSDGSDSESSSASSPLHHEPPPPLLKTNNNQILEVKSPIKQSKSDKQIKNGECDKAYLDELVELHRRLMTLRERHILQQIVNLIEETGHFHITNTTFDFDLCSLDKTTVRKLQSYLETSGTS
Ecoli rRNA inh = inhibits bacterial ribosomal RNA function over humanized ribosomes | E. coli WT GFP vs humanized-ribosome RFP mutants, fluorescence, 24 h; stronger effect = lower value; DMSO median 0, no signal -100 | GFP signal change (wild-type ribosome), % (concentration not given with the values) | 1.6% of 350,000 active | AID 720706;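 active means significant combined selectivity score with lowered wild-type GFP, culture density cut under 30%, mutant RFP and density less affected; inactive means any of these conditions unmet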
MITF TRPM1 HTS = increases MITF-driven TRPM1 promoter luciferase signal; SK-MEL-5 TRPM1-promoter luciferase, 24 h; % of positive control, neutral wells = 0; AID 588334; 0.75% of 300,000 active; activation, % at 12.5 µM;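 active means mean activation of at least 80% with every replicate also reaching 80%; inconclusive means mean reaches 80% but some replicate falls short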
esBAF inh = SWI/SNF esBAF complex inhibition; mouse ES cells, Bmi1-luciferase knock-in reporter, 24 h; 100% = twice the neutral-well signal; reporter increase, % at 12.5 µM; 2% of 350,000 active; in the data active means activation above about 40%; inconclusive means no clear call, values can overlap the other calls;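 further: a rise in the Bmi1 reporter signal indicates esBAF inhibition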
Wnt bcat act = Wnt/beta-catenin pathway activation. activation, % at 9.35 µM. 1.2% of 300,000 active. Wnt/beta-catenin reporter cell assay, activator, plate reader. AID 743398; in the data active means activation above about 30%, passing the limit was not always enough; inconclusive means no clear call, values can overlap the other calls
AID977621 = growth inhibition of wild-type GFP E. coli, dose response, H69 mutant RFP, cherry-pick; E. coli wild-type GFP strain growth, fluorescence, 24 h; 1,900 tested, under 10 active; activity change, negative = inhibition at 50 µM; shares compounds with Ecoli rRNA inh; AID 977621;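 active means Wild-type ribosome reporter drop at least double the humanized mutant ribosome reporter drop, growth loss under a set limit; inconclusive means no clear call, values can overlap the other calls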;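 further: wild-type GFP and H69 mutant RFP strains grown together 50/50 in each well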
AID977628 = E. coli growth inhibition, wild-type GFP versus h24 humanized RFP strain, dose response, h24 mutant RFP vs wild-type GFP, cherry-pick | E. coli WT GFP strain growth, fluorescence, 24 h | AID 977628 | activity change, negative = inhibition at 50 µM | shares compounds with Ecoli rRNA inh | 1,900 tested, under 10 active;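 active means compound lowering the normal-ribosome reporter at least twice as much as the humanized-ribosome reporter, growth loss under a set limit; inconclusive means no clear call, values can overlap the other calls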;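 further: wild-type GFP and h24 humanized RFP strains co-cultured 1 to 1 per well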
Numbers stand for hits; - = inactive; ? = inconclusive; . = not tested or not shown.

SMILES	MLL AF4-AF9 inh	Ecoli rRNA inh	MITF TRPM1 HTS	esBAF inh	Wnt bcat act	AID977621	AID977628
Cc1[nH]c2ccccc2c1/C=N/NC(=O)CNC(=O)c1cccs1	-	.	.	.	-	.	.
O=C(COC(=O)CCC(=O)c1ccc(F)cc1)NCCc1ccccc1	-	-21	-	.	-	-	.
CCC(=O)NCCc1c[nH]c2ccccc12	.	.	-	-	-	.	.
O=C(c1ccc(-n2cccn2)cc1)N1CCc2ccccc2C1	-	-27	.	.	-	-	?
Cc1cccc(C(=O)NCC(=O)NCCSc2ccc(Br)cc2)c1	-	-22	-	-	-	-	.
c1ccc(Cn2ncc3c(NCc4ccco4)ncnc32)cc1	.	.	-	-	-	.	.
O=Nc1c(O)c2ccccc2c2ccccc12	-	-	-	-	-	.	.
N#Cc1nc(-c2ccco2)oc1NCc1ccccc1Cl	-	-27	.	-	-	-	-
C/C=C/c1ccc2c(c1)O[C@@H](CN(C)Cc1cccnc1)[C@H](C)CN([C@@H](C)CO)S2(=O)=O	-	-	.	-	.	.	.
Cc1ccc(OCC(O)CN2CCN(c3ccccn3)CC2)c(C)c1 (stereo not given)	-	-17	-	.	-	.	?
CC(C)Sc1sc(C(=O)O)c(-c2ccc(Cl)cc2)c1C#N	-	-43	-	-	-	-	.
NS(=O)(=O)c1ccc(CCNC(=O)CCCCCNc2nc(=S)[nH]c3ccccc23)cc1	-	-22	.	.	-	-	-
C[C@H](CO)N1C[C@H](C)[C@@H](CN(C)S(=O)(=O)c2ccc(Cl)cc2)Oc2ccc(NC(=O)Nc3ccc(F)cc3)cc2CC1=O	-	-	.	-	.	.	.
O=c1c2ccccc2nnn1COc1cccc2ccccc12	-	-	-	.	-	.	.
Cc1ccc(S(=O)(=O)NCc2c(-c3ccccc3)noc2C)cc1	-	-23	-	.	-	-	-
O=C(Nc1ccc2c(c1)OCO2)c1noc2c1CCCCC2	.	.	-	.	.	.	.
O=C(NCc1nc2ccccc2[nH]1)c1ccc(S(=O)(=O)N2CCCC2)cc1	-	-29	-	-	-	-	.
COc1ccc(S(=O)(=O)Nc2ccc3c(c2)C(=O)N([C@@H](C)CO)C[C@@H](C)[C@H](CN(C)S(=O)(=O)c2ccccc2)OCCCC[C@@H](C)O3)cc1	-	-	.	.	.	.	.
Cc1cc(-c2cccc([N+](=O)[O-])c2)nc2ccccc12	-	-	-	.	-	.	.
CCOC(=O)N1CCN(C(=O)c2ccc(Cl)c(S(=O)(=O)N3CCCC3)c2)CC1	-	-	-	-	-	.	.
Cn1c(=O)c2c(-c3ccccc3)n(-c3cc([N+](=O)[O-])ccc3N)cc2n(C)c1=O	-	-14	.	-	-	-	-
COc1ccc(-c2nc3ccc(Cl)cn3c2Cc2cccc(F)c2)cc1OC	-	-21	.	-	-	?	.
N#CCc1nn(-c2ccc(F)cc2)c(N)c1C#N	-	-	-	-	-	.	.
CC(C)c1ccc(S(=O)(=O)NCCCN2CCOCC2)cc1	-	-	.	-	-	.	.
CCOC(=O)C1=CCN(S(=O)(=O)c2cccc(Cl)c2)C1c1ccc(C)cc1 (stereo not given)	-	-	.	-	-	.	.
SMILES	MLL AF4-AF9 inh	Ecoli rRNA inh	MITF TRPM1 HTS	esBAF inh	Wnt bcat act	AID977621	AID977628
Cc1ccccc1NS(=O)(=O)c1cc(C(=O)NCCC2=CCCCC2)ccc1C	-	-17	-	-	-	-	?
CCCN(C)C[C@@H]1Oc2cc(-c3ccc(C)cc3)ccc2S(=O)(=O)N([C@@H](C)CO)C[C@@H]1C	-	-	.	-	.	.	.
CSc1ncccc1C(=O)OCC(=O)NC12CC3CC(CC(C3)C1)C2	-	-	-	-	-	.	.
CCOc1ccc(S(=O)(=O)N(C)c2ccc(OCC(=O)NCc3cccnc3)cc2)cc1	-	-20	-	.	-	-	-
C[C@@H]1CN([C@H](C)CO)C(=O)c2cc(NC(=O)C3CCCCC3)ccc2O[C@@H](C)CCCCO[C@H]1CN(C)C(=O)Nc1ccc2c(c1)OCO2	-	-	.	-	.	.	.
S=c1[nH]nc(Nc2cccc(Cl)c2)s1	-	-	-	.	-	.	.
Cc1ccc(NC(=O)CN(C)S(=O)(=O)c2cccc3cccnc23)cc1F	-	-28	-	-	-	-	.
O=C(CN(c1ccc(F)cc1)S(=O)(=O)c1ccccc1)Nc1ccccc1C(=O)O	-	-27	-	-	-	-	.
C/C=C/c1ccc2c(c1)O[C@H](CN(C)C(=O)c1ccc3c(c1)OCO3)[C@@H](C)CN([C@@H](C)CO)S2(=O)=O	-	-	.	-	.	.	.
Cc1csc(SCc2nc3scc(-c4ccccc4)c3c(=O)[nH]2)n1	-	-24	-	-	-	-	-
C[C@@H]1CN([C@@H](C)CO)C(=O)CCCn2nncc2CO[C@@H]1CN(C)S(C)(=O)=O	-	-	.	-	-	.	.
COc1ccc(C2c3ccsc3CCN2C(C)=O)cc1 (stereo not given)	-	-	-	-	-	.	.
COc1ccc(C)c2sc(N(CCCN(C)C)C(=O)c3ccc(S(=O)(=O)N4CCc5ccccc5C4)cc3)nc12	-	-	-	-	-	.	.
C=CCc1ccc(OCC(O)CO)c(OC)c1 (stereo not given)	-	-	-	.	-	.	.
C[C@@H]1CN([C@@H](C)CO)S(=O)(=O)c2ccc(-c3ccc(F)cc3)cc2O[C@H]1CN(C)C(=O)Nc1ccc(F)cc1	.	-	.	.	.	.	.
COc1ccc(/C=C/C(=O)c2ccc([N+](=O)[O-])o2)cc1OC	-	-	.	.	-	.	.
Fc1ccccc1C1CCN(Cc2nc(CC3CC3)no2)C1 (stereo not given)	-	-18	-	.	44	-	-
O=C(Cc1cccc(NC(=O)C2CCN(C(=O)CCc3ccccc3)CC2)c1)Nc1cccc(C(=O)N2CCCC2)c1	.	-19	-	-	-	-	.
